High-throughput results as filed in PubChem.
Only some compounds are listed: those with a hit (about 0.37% of all), similar ones and a draw of the others.
Epigenetic derep – epigenetic control regulation, reporter derepression; murine LDR cells, GFP reporter derepression, 30 h; Potency, µM (series often up to 53.9 µM), inactives show at the top dose GFP activation, most hits filed as activators; 0.2% of 280,000 active; AID 1865; also: potency is read from the fitted curve at half-maximal effect; % of control where 0% means no effect; nearly all actives have a fitted effect of over 60% in size
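In this reporter-derepression format, murine cells bearing a silenced integrated CMV-GFP locus incubate with test compound (30 h, 37 C), then are washed and imaged; fluorescent objects of 20–120 um count as induced cells.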
TSG101-PTAP inh – blocks PTAP/TSG101 interaction to inhibit HIV-1 budding. 340,000 tested, under 10 active. Fluorescence polarization, FITC-PTAP peptide / Tsg101 binding. Potency, µM (series often up to 115 µM), inactives show at the highest dose activity change, negative = inhibition, actives largely listed as inhibitors. Q99816; active = well fitted inhibition curve with a large enough effect in the main read-out, with a control signal flat, not every such curve was filed as active; inconclusive = small, poorly fitted or top-dose-only effect, or effect the other way, or a change in a side signal; inactive = no such curve, though single readings can be large or run the other way; also: potency is read from the fitted curve at half-maximal effect; % of control where 0% means no effect
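FP read-out: FITC-PTAP peptide, 50 nM final, binding Tsg101 binding domain, 10 uM final; 20 min, r.t.; 10 mM HEPES pH 7.5, 0.15 M NaCl, 0.01% Tween 20, 3 mM EDTA, 0.1 mM TCEP.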
Vif-A3G inh – blocks the Vif interaction with human APOBEC3G; 0.076% of 410,000 active; Potency, µM (titrated, usually from 46.1 µM), for the others: top-dose activity, negative = active, actives largely listed as inhibitors; HeLa A3G-eYFP + Vif (tagged APOBEC3G with the HIV-1 protein that degrades it), YFP fluorescence, overnight; AID 602310; also: potency is read from the fitted curve at half-maximal effect; % is scaled to controls: 0 for no effect and ±100 for the full control effect; nearly all actives have a fitted effect of over 60% in size
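HeLa cells stably expressing Vif and C-terminally eYFP-tagged A3G, seeded overnight at 37 deg C, then exposed to compound by pintool overnight at 37 deg C. Rise in yellow fluorescence (Ex 488/Em 500-530, Acumen) marks blocked Vif-driven A3G degradation.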
MBNL1 CUG block – inhibitors of human MBNL1 binding to CUG repeat RNA; 0.036% of 280,000 active; TR-FRET MBNL1-His/biotin-(CUG)12 binding, 665/545 ratio; Q9NR56; Potency, µM (titrated, usually from 57.5 µM), for inactives: top-dose activity change, negative = inhibition, actives largely listed as inhibitors; active = well fitted inhibition curve with a large enough effect in the signal ratio, with a control signal flat, not every such curve was filed as active; inconclusive = small, poorly fitted or top-dose-only effect, or effect the other way, or a change in a side signal; inactive = no such curve, though single readings can be large or run the other way; the % refers to the signal ratio; also: potency is read from the fitted curve at half-maximal effect; % is scaled to controls: 0 for no effect and ±100 for the full control effect
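MBNL1-His + Biotin-(CUG)12, cpd titration 92 nM–58 uM; Tb anti-His Ab 0.055 ng/ul, SA-XL665 5 nM (final); 60 min RT; ratiometric 665/545 nm, Ex 340 nm; normalized to buffer and full-complex controls.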
Vif-A3F inh – Vif-A3F binding inhibition; 0.2% of 390,000 active; HeLa A3F-eYFP + Vif (tagged APOBEC3F with the HIV-1 protein that degrades it), YFP fluorescence increase; Potency, µM (highest dose often 46.1 µM), for the others: at the highest dose activity, negative = active; also: potency is read from the fitted curve at half-maximal effect; % of control where 0% means no effect; nearly all actives have a fitted effect of over 65% in size
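HeLa cells stably expressing A3F-eYFP plus Vif, plated and incubated overnight at 37 deg C, then exposed to compounds overnight at 37 deg C. Blocked degradation read as raised yellow fluorescence (Ex 488/Em 500-530).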
CBFb-RUNX1 inh – blocks binding between human CBF-beta and RUNX1; AlphaScreen CBFb-His/RUNX1-biotin binding, biochemical; 230,000 tested, under 10 active; AID 1477; Potency, µM (series often up to 59.8 µM), for the others: top-dose activity, negative = inhibition, hits mostly inhibitors; also: % of control where 0% means no effect
Target sequence (Q01196 whole entry, looked up): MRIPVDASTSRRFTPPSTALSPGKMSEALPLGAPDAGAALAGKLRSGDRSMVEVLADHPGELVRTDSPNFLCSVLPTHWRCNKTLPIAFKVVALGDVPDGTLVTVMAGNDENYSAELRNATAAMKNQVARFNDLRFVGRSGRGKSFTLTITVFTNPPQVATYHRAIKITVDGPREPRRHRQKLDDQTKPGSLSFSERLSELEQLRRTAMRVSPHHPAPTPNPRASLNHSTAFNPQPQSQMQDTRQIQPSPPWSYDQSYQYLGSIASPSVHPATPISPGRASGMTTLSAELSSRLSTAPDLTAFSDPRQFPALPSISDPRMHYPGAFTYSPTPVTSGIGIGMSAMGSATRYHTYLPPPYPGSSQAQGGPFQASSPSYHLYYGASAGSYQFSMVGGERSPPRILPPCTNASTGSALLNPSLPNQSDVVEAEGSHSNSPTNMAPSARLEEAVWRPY
Target sequence (Q13951 whole entry, looked up): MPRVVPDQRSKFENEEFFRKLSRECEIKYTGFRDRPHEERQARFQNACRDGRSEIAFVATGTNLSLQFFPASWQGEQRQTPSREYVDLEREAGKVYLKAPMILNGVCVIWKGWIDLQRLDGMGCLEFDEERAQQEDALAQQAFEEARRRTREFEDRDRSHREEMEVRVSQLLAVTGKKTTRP
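AlphaScreen binding: CBFb-His and RUNX1-biotin (30 nM each) preincubated 20 min, compound added for 15 min, then nickel and streptavidin beads for 90 min, all at room temperature. Disruption of the interaction by any mechanism counts as activity.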
An asterisk follows results filed as active. Unless noted, calls follow the shape of the dose curve; as a rule, active = well fitted curve in the direction sought with a large enough effect; inconclusive = small, poorly fitted or top-dose-only effect, or another doubt; inactive = no such curve, though single readings can be large; an effect the other way counts as inactive or inconclusive.

O=[N+]([O-])c1ccc(/C=C/c2ccnc3ccccc23)c([N+](=O)[O-])c1 was read as Vif-A3G inh 2%.
`O=S(=O)(c1cccc(Br)c1)N1CCN(c2nc(-c3cccs3)nc3ccccc23)CC1` gave Vif-A3G inh -2%.
`Nc1c(C(=O)Nc2nccs2)sc2nc(-c3cccs3)cc(C(F)(F)F)c12` gave Epigenetic derep inconclusive, TSG101-PTAP inh 5%, Vif-A3G inh 8.9µM*, MBNL1 CUG block 1%, Vif-A3F inh inconclusive and CBFb-RUNX1 inh -3%.
`CC(=O)Nc1ccc(C2=CC(=O)C[C@H](c3ccc(Cl)cc3)C2)cc1` gave TSG101-PTAP inh -7%, Vif-A3G inh inconclusive and Vif-A3F inh 22µM*.
For C/C(=N/Nc1ccc([N+](=O)[O-])cc1)c1c[nH]c2ccccc12 the results were TSG101-PTAP inh 9%, Vif-A3G inh inconclusive, MBNL1 CUG block inconclusive and Vif-A3F inh 6.3µM*.
Nc1c(C(=O)c2ccc(Cl)cc2)sc2nc3c(cc12)CCC3 was read as Epigenetic derep inconclusive, TSG101-PTAP inh 0%, Vif-A3G inh -8%, MBNL1 CUG block -5%, Vif-A3F inh 25µM* and CBFb-RUNX1 inh 2%.
`O=c1c2ccccc2sn1-c1ccc(Cl)c(S(=O)(=O)N2CCOCC2)c1` gave Vif-A3G inh 0%.
Screening O=C(O)C1Nc2c(Cl)cc(Cl)cc2C2C=CCC12 (stereo not given) returned TSG101-PTAP inh -20%, Vif-A3G inh 1%, MBNL1 CUG block 17% and Vif-A3F inh -2%.
For N#C/C(=C\c1sc(N2CCOCC2)nc1-c1ccccc1)C(=O)Nc1cccc2ccccc12 the results were Epigenetic derep 13µM*, MBNL1 CUG block 8% and CBFb-RUNX1 inh 3%.
For CCCCN1C(=O)/C(=C/C=C2\SCCN2C)SC1=S the results were Epigenetic derep 18µM*, TSG101-PTAP inh inconclusive, Vif-A3G inh inconclusive and Vif-A3F inh inconclusive.
Cc1ncnc2nc[nH]c12 was read as Vif-A3G inh -17%.
For COc1ccc(C2CC(c3ccc(Cl)cc3)=NN2c2ccc(S(N)(=O)=O)cc2)cc1 (stereo not given) the results were TSG101-PTAP inh 0%, Vif-A3G inh -7% and Vif-A3F inh 1%.
`COc1ccc2nc(N3CCCCC3)c(C#N)cc2c1` gave Epigenetic derep -1%, TSG101-PTAP inh 54%, Vif-A3G inh -7%, MBNL1 CUG block 94%, Vif-A3F inh -19% and CBFb-RUNX1 inh inconclusive.
Screening COc1cccc2cc(-c3nc4ccc(C)cc4[nH]3)c(=O)oc12 returned Epigenetic derep 1%, Vif-A3G inh 1% and Vif-A3F inh -4%.
Screening C=CCn1c(=O)/c(=C/c2cc(OC)c(OC)c(OC)c2)s/c1=C(/C#N)c1nc2ccccc2n1C returned Epigenetic derep inconclusive, TSG101-PTAP inh inconclusive, Vif-A3G inh -8%, MBNL1 CUG block -10%, Vif-A3F inh 22µM* and CBFb-RUNX1 inh -6%.
`CCCN1C(=O)/C(=C/c2ccc(OCC(=O)OCC)cc2)NC1=S` gave Epigenetic derep 3%, TSG101-PTAP inh -1%, Vif-A3G inh -7%, MBNL1 CUG block inconclusive, Vif-A3F inh -23% and CBFb-RUNX1 inh -12%.
O=CNc1ccc2c3c(cccc13)-c1ccccc1-2 was read as TSG101-PTAP inh -6%, Vif-A3G inh 13µM* and Vif-A3F inh inconclusive.
Screening COc1ccc2c(c1)c1nc3ccccc3nc1n2Cc1ccc(OC(C)C)c(OC)c1 returned Epigenetic derep inconclusive, TSG101-PTAP inh -8%, Vif-A3G inh -27%, MBNL1 CUG block 0%, Vif-A3F inh 22µM* and CBFb-RUNX1 inh 6%.
For Cc1cc(I)ccc1Nc1nc(NCCN2CCOCC2)nc(N2CCOCC2)n1 the results were Vif-A3G inh -4%.
Screening COc1ccc(/C(O)=C/c2nc3ccc(C(=O)NCCc4cccc(C)c4)cc3[nH]c2=O)cc1OC returned Epigenetic derep 18µM*, TSG101-PTAP inh -2%, Vif-A3G inh 0%, MBNL1 CUG block 2%, Vif-A3F inh inconclusive and CBFb-RUNX1 inh 1%.
For COC(=O)C1C2CC3c4[nH]c5cc(OC)ccc5c4CCN3CC2CC(OC2CCCCO2)C1OC (stereo not given) the results were Vif-A3G inh -9% and Vif-A3F inh 11µM*.
